# Laboratory results: PubChem BioAssay AID493008 (The Scripps Research Institute Molecular Screening Center, 2010)
# Out of some 340,000 compounds screened, about 800 (0.24%) were called active. This is one part of a sample in which actives are shown more often than they occur.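 The calls were made as follows: active = activation above the mean over all tested compounds plus 3 SD (cut at about 30% in these data); inactive = the rest.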
# Target: Troponin I, cardiac muscle (Homo sapiens) + Troponin T, cardiac muscle (Homo sapiens) + Troponin C, slow skeletal and cardiac muscles (Homo sapiens) (UniProt P19429+P45379+P63316)
# Assay: calcium sensitizers of cardiac thin filaments – biochemical, IANBD-TnC fluorescence, EC20 calcium, primary screen (AID 493008);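 also: rise in fluorescence read as greater calcium sensitivity of cardiac thin filaments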
# Details: IANBD-labeled TnC RTF fluorescence at EC20 calcium; at 7.2 µM; active compounds read high; 0% EC20 calcium, 100% full calcium
row,Structure (SMILES),activation
1,CCCN(CCC)C(=O)C1c2ccccc2Oc2ccccc21,98.3% (active)
2,CN(CCc1ccccc1)C(=O)c1cccc(NC(=O)Cc2cccc(NC(=O)C3CCCN(C(=O)CCc4ccccc4)C3)c2)c1 (configuration not stated),-0.28% (inactive)
3,O=C(O)/C=C/c1ccc(OCCCF)cc1,-2.79% (inactive)
4,CCOc1ccc(OCC(=O)OC(C)C(=O)NC2CCCCC2C)cc1 (configuration not stated),0.95% (inactive)
5,Oc1ccc(-c2nc3ccccc3nc2-c2ccc(O)cc2O)c(O)c1,2.23% (inactive)
6,C=CCNc1nnc(C)c2ccccc12,6.46% (inactive)
7,CCCC(O)(CCC)C(=O)NN(C(=O)CCl)c1cccc(C)c1,-2.77% (inactive)
8,Cc1cc(-c2n[nH]c(=S)n2/N=C/C(Br)=C/c2ccccc2)n[nH]1,0.67% (inactive)
9,Cc1cccc(N(C(=O)Cc2cccs2)C(C(=O)NC2CCCC2)c2ccsc2)c1 (configuration not stated),2.2% (inactive)
10,O=C(c1cc2sccc2n1Cc1ccc(F)cc1)N1CCc2ccccc21,-0.47% (inactive)
11,N#C/C(=C/c1ccc(N2CCOCC2)o1)C(=O)N1CCOCC1,64.8% (active)
12,N#C/C(=C\C1=C(N2CCOCC2)C(=C\c2ccccc2)/CC1)C(=O)Nc1ccccc1F,11.9% (inactive)
13,CSCC[C@H](NC(=O)NCc1cccs1)C(=O)O,4.37% (inactive)
14,O=S(=O)(Nc1cccc(Oc2ccc(Cl)cc2)n1)c1ccc(F)cc1,-5.16% (inactive)
15,CCOc1cc(C=NNC(=O)CCCC(=O)NN=Cc2ccc(O)c(OCC)c2)ccc1O,3.71% (inactive)
16,S=C(Nc1ccccc1)Nc1ccc2ccccc2c1,-10.4% (inactive)
17,CCCCNC(=O)Nc1c(C)cc(SC#N)cc1C,-8.62% (inactive)
18,O=C(N/N=C/C=C/c1ccco1)c1cccs1,1.5% (inactive)
19,Cc1ccccc1-n1c(C)cc(/C=C2\NC(=O)NC2=O)c1C,-2.97% (inactive)
20,CC(C)c1nnc(NC(=O)CCC(=O)N2CCN(c3cccc(Cl)c3)CC2)s1,-4.73% (inactive)
21,CCN1CCN(c2ccc(S(=O)(=O)N3CCCCC3)cc2NC(=O)c2cccc(NC(C)=O)c2)CC1,-0.39% (inactive)

row,Structure (SMILES),activation
1,O=C(NCCc1c[nH]c2ccccc12)C1CCN(Cc2ccc(Br)cc2)CC1,-15.1% (inactive)
2,CC(C)(C)c1ccc(/C=C/C(=O)NC2CCS(=O)(=O)C2)cc1 (configuration not stated),8.91% (inactive)
3,Oc1ccc2ccc3cccc[n+]3c2c1,720% (active)
4,CC1CCCCC12NC(=O)N(CC(=O)OCc1c(F)cccc1Cl)C2=O (configuration not stated),-6.16% (inactive)
5,COc1ccccc1-n1nnnc1S(=O)(=O)Cc1ccc(Cl)cc1,-4.59% (inactive)
6,N#C/C(=C/c1ccc(N2CCCCC2)o1)C(=O)NCCc1c[nH]c2ccccc12,98.5% (active)
7,O=C(COC(=O)c1ccc(S(=O)(=O)Nc2ccccc2)cc1)NCC1CCCO1 (configuration not stated),-3.25% (inactive)
8,N#Cc1c(NCCO)ccc([N+](=O)[O-])c1NCCO,-0.27% (inactive)
9,O=C1c2cccc3c([N+](=O)[O-])ccc(c23)C(=O)N1CC1CCCO1 (configuration not stated),9.63% (inactive)
10,CCOC(=O)/C=C/C(=O)OCC(=O)NC(c1ccccc1)c1ccccc1,-0.28% (inactive)
11,N#C/C(=C\c1ccc(N2CCOCC2)o1)C(=O)N1CCOCC1,114% (active)
12,C[C@H](NC(=O)c1[nH]cnc1C(=O)Nc1nccs1)c1ccccc1,-1.35% (inactive)
13,CCCC(C)C(=O)Nc1ccc(NC(C)=O)cc1 (configuration not stated),-2.2% (inactive)
14,COc1ccc(C(=O)Nc2ccc(-n3nncc3C(C)(C)C)cc2)cc1,-5.43% (inactive)
15,Cc1nn(-c2ncccn2)c2c1C(=O)CC(C)(C)C2Br (configuration not stated),1.48% (inactive)
16,CCN(CC)CCCC(C)n1c2nc(=O)[nH]c(=O)c-2nc2cc(Cl)ccc21 (configuration not stated),1960% (active)
17,CCOc1cc(/C=C(\C#N)c2nc(-c3cccs3)c(NC(C)=O)s2)ccc1O,53.3% (active)
18,Cc1ccc(C2=CSC3=NS(=O)(=O)CCN23)cc1C,13.6% (inactive)
19,O=C(NC(=S)N1CCc2ccccc21)c1ccco1,-3.2% (inactive)
20,COc1ccc(N2CCN(S(=O)(=O)c3ccc4c(c3)NC(=O)C(C)C(=O)N4)CC2)cc1 (configuration not stated),-1.46% (inactive)
21,Cc1ccccc1NC(=O)c1ccc(COc2ccc3c(C)cc(=O)oc3c2)cc1,1.18% (inactive)

row,Structure (SMILES),activation
1,COc1ccc(C(=O)Oc2ccc(-c3nnco3)cc2)cc1S(=O)(=O)N1CCOCC1,5.67% (inactive)
2,CCOC(=O)C1=C(C)NC2=C(C(=O)CC(C)(C)C2)C1c1ccsc1 (configuration not stated),8.26% (inactive)
3,Cc1c(CCC(=O)O)c(=O)oc2cc3occ(-c4ccccc4)c3cc12,5.11% (inactive)
4,NS(=O)(=O)c1ccc(NC(=O)COC(=O)c2c3c(nc4ccccc24)/C(=C\c2ccc4c(c2)OCO4)CCC3)cc1,4.91% (inactive)
5,Cc1ccc(-c2noc(C3CCCN(C(=O)c4cccc(Cl)c4)C3)n2)o1 (configuration not stated),-2.07% (inactive)
6,CCc1ccc2ncc(C(=O)c3ccccc3)c(N3CCOCC3)c2c1,6.46% (inactive)
7,Cc1cc(F)ccc1N1CCC(N2CCN(C)C(CCO)C2)CC1 (configuration not stated),0.01% (inactive)
8,COc1ccc(C(CNCC(=O)Nc2ccccc2F)N(C)C)cc1 (configuration not stated),-1.39% (inactive)
9,N#C/C=C(/c1ccc(F)cc1)N1CCOCC1,0.45% (inactive)
10,CCN(CC)CCn1c2ccc(Cl)cc2c2nc(C)sc21,1.89% (inactive)
11,Cc1cc(C)c(/C=C2\C(=O)Nc3ccccc32)[nH]1,149% (active)
12,Cc1ccc(-c2nn(-c3ccccc3)cc2/C=C2\SC(=S)N(CCCCCC(=O)O)C2=O)o1,48.1% (active)
13,CCOC(=O)/C(C#N)=C/c1ccc(OCC(=O)Nc2ccccc2)c(OC)c1,6.94% (inactive)
14,O=C(CSc1nnc(C2CC2)n1Cc1ccccc1)Nc1cccnc1Cl,1.37% (inactive)
15,CCCNC(=O)C(=O)Nc1cc2c3c(c1)CCC(=O)N3CCC2,-3.33% (inactive)
16,CCCc1cc(=O)[nH]c(SCC(=O)Nc2ccc(S(=O)(=O)N3CCCC3)cc2)n1,-0.74% (inactive)
17,O=C(CC12CC3CC(CC(C3)C1)C2)Nc1ccc2c(c1)COC2=O,-1.12% (inactive)
18,C=CCNc1nnc(SCC(=O)N2CCCCC2)c2ccccc12,33.8% (active)
19,COc1ccc(CNCCCNCc2ccc(OC)c(OC)c2)cc1OC,0.94% (inactive)
20,COc1ccc([N+](=O)[O-])cc1NC(=O)CC1SC(=Nc2cccc(C)c2C)N(/N=C(\C)c2ccc(C)cc2)C1=O (configuration not stated),-1.84% (inactive)
21,O=C(N1CCOCC1)N1CCOCC1,0.83% (inactive)

row,Structure (SMILES),activation
1,CC1=C(C(=O)OCc2ccccc2)C(c2ccco2)n2ncnc2N1 (configuration not stated),8.65% (inactive)
2,O=C(/C=C/c1ccc2c(c1)OCCO2)c1ccc(O)cc1,-0.07% (inactive)
3,O=S(=O)(Cc1nnnn1-c1ccc(Br)cc1)c1ccc(F)cc1,1.13% (inactive)
4,O=C(N[C@H]1C/C=C\C(c2cccc(F)c2)N(Cc2ccccc2)C(=O)C1)OCC1c2ccccc2-c2ccccc21 (some centres not stated),-0.43% (inactive)
5,C=CC[C@H](CC(=O)NCCO)C(=O)N[C@@H](COC(=O)[C@@H](CC=C)Cc1ccc(F)cc1)Cc1c[nH]c2ccccc12,2.33% (inactive)
6,CCN1CC=C2C(C#N)=C(N)C(C#N)(C#N)[C@H](c3ccoc3)[C@H]2C1,62% (active)
7,NC(=O)c1ccc(NC(=O)COC(=O)c2c3c(nc4ccccc24)/C(=C\c2ccc4c(c2)OCO4)CCC3)cc1,514% (active)
8,O=C1Nc2ccccc2/C1=C/c1ccnc2ccccc12,3.84% (inactive)
9,Cc1ccc(N(Cc2cc(=O)[nH]c3ccccc23)C(=O)CCl)cc1,-2.09% (inactive)
10,C=CCC(C(=O)c1ccccc1)[N+](C)(C)CC=C (configuration not stated),-2.42% (inactive)
11,COc1ccc(CN(C)C(=S)Nc2ccc(Cl)cc2Cl)cc1,5.9% (inactive)
12,CC1CCCC(C)N1C(=O)CN1CCN(c2nc(-c3ccc(F)cc3)cs2)CC1 (configuration not stated),-5.89% (inactive)
13,S=C(Nc1ccc2c(c1)OCO2)N1CCCC1,8.04% (inactive)
14,CCCCCNC(=O)C1c2ccccc2Oc2ccccc21,4.69% (inactive)
15,CCN1/C(=C\c2ccc3ccccc3[n+]2CC)Sc2cc(C)ccc21,38.1% (active)
16,CC1(C)CC(=O)C/C(=N\NC(=O)c2cccs2)C1,9.93% (inactive)
17,CC(C)NC(=O)N1CCN(c2ccncc2S(=O)(=O)N2CCCCC2)CC1,1.09% (inactive)
18,CN(C)S(=O)(=O)c1cc(NC(=O)CN2C(=O)NC3(CCCc4ccccc43)C2=O)ccc1Cl (configuration not stated),5.19% (inactive)
19,Cc1ccc(/C=C2/SC(=S)N(CCC(=O)NCCCN3CCOCC3)C2=O)cc1,2.69% (inactive)
